Rows were chosen to be rich in hits. Some 1.7% of all compounds tested hit in one or more screens of this group.
GLP-1R inv ag: GLP-1 receptor (human) inverse agonism; P43220; HEK293 GLP-1R CRE-luciferase, luminescence, 24 h; GLP-1R form is constitutively active; Potency, µM (doses to about 38.3 µM), hits mostly inhibitors; 1.6% of 410,000 active; AID 624417; further: nearly all actives have a fitted effect of over 55% in size
Target sequence (P43220 whole entry, looked up): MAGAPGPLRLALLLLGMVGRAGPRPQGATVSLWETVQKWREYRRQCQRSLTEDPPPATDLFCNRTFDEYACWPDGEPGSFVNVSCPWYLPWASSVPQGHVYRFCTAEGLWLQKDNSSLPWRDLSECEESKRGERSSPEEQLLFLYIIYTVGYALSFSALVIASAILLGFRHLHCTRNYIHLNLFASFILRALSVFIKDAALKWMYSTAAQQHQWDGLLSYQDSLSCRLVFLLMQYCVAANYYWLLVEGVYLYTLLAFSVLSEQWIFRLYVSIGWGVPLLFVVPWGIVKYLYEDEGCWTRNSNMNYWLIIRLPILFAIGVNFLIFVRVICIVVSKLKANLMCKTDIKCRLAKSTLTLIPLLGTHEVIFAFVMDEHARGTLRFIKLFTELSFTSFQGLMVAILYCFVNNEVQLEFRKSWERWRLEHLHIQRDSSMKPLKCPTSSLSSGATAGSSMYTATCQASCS
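Stable HEK293 clone (constitutively active GLP-1R + cAMP-response luciferase); 200 cells/uL plated, 12 h pre-culture, compound 24 hr, 37 deg C/5% CO2; detection reagent 12 min RT; luminescence.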
HEK293 tox: cytotoxicity in counter-screen for GLP-1R inverse agonists; Potency, µM (highest dose often 38.3 µM), actives largely listed as inhibitors; 0.13% of 410,000 active; HEK293 cAMP-luciferase reporter cells, luminescence, 24 h;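 further: loss of luciferase light is scored as toxicity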
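Luminescence readout: signal drop marks cytotoxicity. Plated cells grew 12 h at 37 °C, 5% CO2, received 23 nL compound for 24 h, then got luciferase reagent, read after 12 min at RT.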
GLP1R ag: activates the human GLP-1 receptor; HEK293 GLP-1R CRE-luciferase, luminescence, 4-6 h; cells express a hypersensitive GLP-1R form; P43220; AID 624172; Potency, µM (highest dose often 45.6 µM), actives largely listed as activators; 0.007% of 380,000 active
Large screens that a line does not name were inactive; ! = a repeat was not active. The call rests on the fitted dose curve; in most records, active means well fitted curve in the direction sought with a large enough effect; inconclusive means small, poorly fitted or top-dose-only effect, or another doubt; inactive means no such curve, though single readings can be large; an effect the other way counts as inactive or inconclusive.

COc1ccccc1OCCCCN1CCN(C(c2ccccc2)c2ccccc2)CC1	GLP-1R inv ag 4.5µM, HEK293 tox inconclusive
O=C(Nc1ccc(Br)c(C(F)(F)F)c1)c1ccc(C(F)(F)F)cc1	GLP-1R inv ag inconclusive
CSc1ncc(C(=O)N2CCN(c3cccc(C(F)(F)F)c3)CC2)c(C)n1	none (no result: GLP1R ag)
O=C(C1COc2ccccc2O1)N1CCN(Cc2ccc3c(c2)OCO3)CC1 (stereo not drawn)	GLP-1R inv ag inconclusive
Cc1cc2cc(CNC(=S)Nc3ccc(OC(F)(F)F)cc3)ccc2[nH]1	GLP-1R inv ag 11.2µM, HEK293 tox inconclusive
C[C@@H]1[C@H](O)C[C@@]23COC(=O)C2=CCC[C@@H]3[C@@]1(C)CC/C(=C/CO)CO	none
O=C(O)c1ccc(S(=O)(=O)NN=Cc2c[nH]c3ccccc23)cc1	none
O=C(NC(=S)N1CCN(c2c(Cl)cccc2[N+](=O)[O-])CC1)c1cccs1	HEK293 tox 7.1µM
O=C(N/N=C/c1c[nH]c2ccccc12)C1CC1c1ccccc1 (stereo not drawn)	GLP-1R inv ag inconclusive
CCCCc1ccc(NC(=O)C2CCCC2)cc1	GLP-1R inv ag 10µM
O=C(CSc1ncc(S(=O)(=O)c2ccc(Br)cc2)c(=O)[nH]1)NCc1ccccc1Cl	none
O=C(CNC(=O)c1ccc2c(c1)OCO2)Nc1cccc(Br)c1	GLP-1R inv ag inconclusive
N#CCc1nn2c3c(cnc2c1C#N)C(=O)CCC3	none
CC12CN(C(=S)Nc3ccccc3)CC(C)(CN(C(=S)Nc3ccccc3)C1)C2=O	none
CCc1ccc(S(=O)(=O)N(C(C)=O)c2ccc3oc4c(c3c2)CCCC4)cc1	none
Cc1ccc(S(=O)(=O)N[C@H](C(=O)N2CCC(C(=O)N[C@@H](CC(=O)O)C(=O)O)CC2)C(C)C)cc1	none
CCOc1cc(N2CCOCC2)c(OCC)cc1NC(=O)CN1CCc2ccccc2C1	GLP-1R inv ag 4.5µM
COC(=O)c1ccc(/C=N/OCC(=O)NC2CCCCCCC2)cc1	GLP-1R inv ag 13µM
CC1CCN(CC(=O)Nc2ccc(S(=O)(=O)N3CCC(C)CC3)cc2)CC1	GLP-1R inv ag inconclusive, HEK293 tox inconclusive
CCCCn1c(N)c(N(CCOC)C(=O)COC(=O)COc2cc(C)ccc2Cl)c(=O)[nH]c1=O	none
COCCNC(=O)/C(C#N)=C/c1cc(C(C)C)c(OC)cc1C	GLP-1R inv ag inconclusive
COc1ccc2cc1Oc1ccc(cc1)CC1c3c(cc(OC)c4c3Oc3cc5c(cc3O4)CCNC5C2)CCN1C (stereo not drawn)	GLP-1R inv ag 5.6µM, HEK293 tox 11µM
O=C(c1ccco1)c1cn(CCOc2ccc(Cl)cc2)c2ccccc12	none (no result: GLP1R ag)
CCO/C=C/C(O)(CNC(=O)c1ccc(C(C)(C)C)cc1)C(F)(F)F (stereo not drawn)	GLP-1R inv ag 8.9µM
Cc1ccnc(OC(C(=O)O)C(OCc2ccccc2)(c2ccccc2)c2ccc(C(F)(F)F)cc2)n1 (stereo not drawn)	GLP-1R inv ag 10µM
CCN1CCN(CC(=O)Nc2ccc(S(=O)(=O)N3C(C)CCCC3C)cc2)CC1 (stereo not drawn)	GLP-1R inv ag 11µM
COc1ccc(-c2nc(CSCC(=O)NCCc3ccc(C)cc3)c(C)o2)cc1OC	none (no result: GLP1R ag)
COc1ccc(OCc2cccc(C(=O)O)c2)cc1	none
CC(C)C[C@@H](CN1CCCC1CN1C(=S)NC[C@@H]1Cc1ccccc1)N1C[C@H](Cc2ccccc2)N(CCc2ccccc2)C1=S (stereo partly drawn)	GLP-1R inv ag inconclusive
COc1ccc(CNCCc2ccc(Cl)cc2)cc1OCc1ccccc1	GLP-1R inv ag inconclusive, HEK293 tox inconclusive
COc1ccccc1NC(=O)CSc1nc2[nH]ncc2c(=O)[nH]1	none
c1cnc2cc3c(cc2n1)[C@@H]1CNC[C@@H]3C1	none (no result: GLP-1R inv ag, HEK293 tox)
Cc1ccc(C)c(N2CCN(C(=O)c3ccc4c(=O)n5c(nc4c3)CCCCC5)CC2)c1	GLP-1R inv ag 1.8µM
Cc1cccc(NC(=S)N/N=C2/CCCCc3ccccc32)c1	GLP-1R inv ag inconclusive
COc1ccc(NC(=O)Cc2nnc(SCC(=O)NC3CCCCC3)n2C)cc1	none
O=C(Nc1cccc(/C=C/c2ccccn2)c1)c1ccc(-n2cncn2)c([N+](=O)[O-])c1	GLP-1R inv ag inconclusive, HEK293 tox inconclusive
COc1ccc(N2CCN(Cc3nc(Cc4cccc(F)c4)no3)C(C)C2)cc1 (stereo not drawn)	GLP-1R inv ag 5.62µM
CC(=O)Nc1ccc(NC(=O)C2Cc3ccccc3N2C(=O)c2ccccc2)cc1 (stereo not drawn)	none (no result: GLP1R ag)
CN1CCN(c2ncnc3scc(-c4ccccc4Cl)c23)CC1	GLP-1R inv ag 1.4µM
Cc1cccc(NC(=O)COn2nnc3ccc(S(C)(=O)=O)cc32)c1	none
CC(C)(C)NC(=O)c1ccc(NC(=O)c2ccccc2-c2ccccc2C(=O)O)cc1	none
C#CCOCCOCCOCCNc1nc(N2CCOCC2)nc(N2CCN(C(=O)[C@H](CO)n3cc([C@@H](N)C(C)C)nn3)CC2)n1	none
COc1ccc(-c2csc3ncnc(N4CCN(c5ccccc5OC)CC4)c23)cc1	GLP-1R inv ag 10µM
CCC(=O)Oc1c(Sc2ccc(Cl)cc2)c(C)nn1-c1ccccc1	GLP-1R inv ag inconclusive (no result: GLP1R ag)
Cc1ccc(CC#N)c(-c2c(CC#N)ccc(C)c2C)c1C	GLP-1R inv ag inconclusive
Cc1ccc(CNC(=O)c2c(-c3ccccc3)sc3ccccc23)o1	GLP-1R inv ag 5.01µM
Cc1ccc(S(=O)(=O)N(C)C)cc1NC(=O)Nc1ccccc1F	none
O=C(Nc1ccc(-c2cc(C(F)(F)F)nn2-c2ccccc2)cc1)c1cccc(F)c1	GLP-1R inv ag inconclusive (no result: GLP1R ag)
CCOc1ccc(NC(=O)N(Cc2cn(CC)c3ccccc23)C2CCCCCC2)cc1	GLP-1R inv ag 11.2µM (no result: GLP1R ag)
CCOC(=O)C(Sc1cc(-c2ccccc2)nc2ncnn12)C(C)=O (stereo not drawn)	GLP-1R inv ag inconclusive, HEK293 tox 3.5µM
COc1cccc(/C=N/NC(=S)NC2CC3CC2C2C=CCC32)c1O (stereo not drawn)	HEK293 tox inconclusive
COc1nnc(-c2ccc(N3CCCCC3)c(NC(=O)c3ccccc3Cl)c2)c2ccccc12	GLP-1R inv ag 3.5µM (no result: GLP1R ag)
Cc1ccc(OCCCCCCN2CCNCC2)cc1	GLP-1R inv ag 2.2µM
COc1ccc(-c2ccc(C(=O)N3CCOCC3)c3occc23)c(C)c1	none
O=C(Nc1ccc(F)cc1Cl)C1Cc2ccccc2N1C(=O)c1ccccc1 (stereo not drawn)	none (no result: GLP1R ag)
C/C(=C\C(=O)c1ccc(Br)cc1)NNC(=O)c1ccccc1	GLP-1R inv ag inconclusive, HEK293 tox inconclusive
NC(N)=N/N=C/c1cccc(Cl)c1Cl	GLP-1R inv ag 10µM, HEK293 tox inconclusive
CC(C)(c1ccccc1)c1ccc(OCC2CO2)cc1 (stereo not drawn)	none
COc1cc(CC(=O)OCC(=O)c2c[nH]c3ccccc23)cc(OC)c1OC	GLP-1R inv ag inconclusive
O=C(CSc1oc(-c2ccccc2)nc1S(=O)(=O)c1ccc(Cl)cc1)c1ccccc1	GLP-1R inv ag inconclusive (no result: GLP1R ag)
CCN(CC)CCNC(=O)C1CCN(S(=O)(=O)c2c(C)noc2/C=C/c2ccccc2F)CC1	GLP-1R inv ag 3.2µM!, HEK293 tox inconclusive
O=C1c2ccccc2C(=O)c2c1cccc2N1CCCC1	GLP-1R inv ag inconclusive, HEK293 tox inconclusive
CC(NC(=O)Nc1ccc(F)cc1)c1ccc2c(c1)OCO2 (stereo not drawn)	GLP-1R inv ag inconclusive
O=S(=O)(NCc1c(Cl)cccc1Oc1ccccc1)c1ccc(F)cc1	GLP-1R inv ag inconclusive, HEK293 tox inconclusive
